# “And” between values parts separate entries of the source, which are not always exact repeats. Equal entries are not always repeated. The source made the active and inactive calls. Unless noted, the rule behind the calls is not given here.
# Columns and labels:
# [1] = system: Wnt5a (protein binding on small-molecule microarray); assay: Wnt5a binders on small-molecule microarray, primary screen, biophysical, 635/667 nm fluorescence (AID 1142); details: 635 nm fluorescence, higher = more signal;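 note: fluorescence read at 667 nm with signal to noise per printed feature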
# [2] = cell viability in Huh7 cells, primary screen, cytotoxicity control for HCV replication inhibitor project, CellTiter-Glo luminescence, basal, 48 h (AID 1143); details: Huh7 HCV replicon, higher = more signal, called active from +8 up or from −8 down;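 note: Huh7 hepatoma cells carrying a hepatitis C replication reporter with no stimulus; test concentration not given here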
# [3] = P. aeruginosa biofilm formation inhibitors, primary screen, PAO1 strain, BacTiter-Glo luminescence, LB-PBS (AID 1144); details: 12 h, higher = more signal
# [4] = CREB reporter modulators without forskolin, primary screen, cell-based, PC12, CRE-LacZ reporter, unstimulated (AID 1145); details: no forskolin, luminescence, 4.5 h, higher = more signal, called active from +8 up or from −8 down
# [5] = CREB reporter modulators under forskolin, primary screen, cell-based, PC12, CRE-LacZ reporter, forskolin-stimulated (AID 1146); details: luminescence, 4.5 h, higher = more signal, called active from +8 up or from −8 down;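 note: PC12 cells with 6xCRE LacZ reporter stimulated by forskolin 10 µM; beta-galactosidase reporter signal reflecting CREB driven transcription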
# [6] = target: Streptavidin (Streptomyces avidinii) (UniProt P22629); assay: streptavidin binders on small-molecule microarray, primary screen, artefact control for SMM compound annotation, biophysical, 635/667 nm fluorescence (AID 1147); details: streptavidin binding, higher = more signal;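 note: signal reflects streptavidin binding to arrayed compounds as a control protein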
# [7] = small-molecule binders of probe aInhba, primary screen, biochemical, small-molecule microarray, 635/667 nm fluorescence (AID 1148); details: higher = more signal;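 note: score merges 667nm spot fluorescence with signal-to-noise for antibody binding to printed compounds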
# Torsin-1A (Homo sapiens) [8] = target: Torsin-1A (Homo sapiens) (UniProt O14656); assay: torsin A binders from cell lysate, primary screen, small-molecule microarray, wild-type, 635/667 nm (AID 1149); details: COS7 hTOR1A-WT lysate, 635 nm fluorescence, higher = more signal
# Torsin-1A (Homo sapiens) [9] = target: Torsin-1A (Homo sapiens) (UniProt O14656); assay: small-molecule binders of mutant TOR1A in lysate, primary screen, cell lysate, small-molecule microarray, COS7 lysate, 635/667 nm fluorescence (AID 1150); details: COS7 hTOR1A mutant lysate, 635 nm fluorescence, higher = more signal;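 note: score pools 667 nm emission and signal to noise measuring lysate protein binding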
# [10] = system: Sonic hedgehog protein (Shh); assay: small-molecule binders of Shh protein, primary screen, biochemical, small-molecule microarray, 635/667 nm fluorescence (AID 1151); details: small-molecule microarray binding, 635 nm fluorescence; higher = more signal;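 note: Shh protein binding to compounds spotted on small-molecule microarray slides; score combines spot fluorescence intensity with signal-to-noise across triplicate slides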
# [11] = E. coli DRC41 culture turbidity changes, primary screen, E. coli filamentation inducer project, strain DRC41, OD650, 48 h (AID 1152);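 note: E. coli MC1000 strain DRC41 lacking acrAB efflux pump and sulA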; details: E. coli DRC41 (acrAB sulA), higher = more signal, called active from +8 up or from −8 down
# [12] = small-molecule binders of probe aLefty1, primary screen, biochemical, small-molecule microarray, 635/667 nm fluorescence (AID 1153); details: higher = more signal;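 note: score merges spot fluorescence with signal-to-noise ratio from the scanned slide images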
# [13] = PSAC antagonists in infected red cells, primary screen, cell-based, P. falciparum Indochina, OD700, 1 h (AID 1154); details: P. falciparum Indochina infected RBC osmotic lysis, higher = more signal, called active from +8 up or from −8 down
# [14] = PSAC antagonists in infected red cells, primary screen, cell-based, P. falciparum Indochina, OD700, 2 h (AID 1155);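 note: lysis reports solute entry through the parasite surface anion channel PSAC; channel blockers reduce lysis of infected cells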; details: P. falciparum Indochina infected erythrocytes, osmotic lysis OD700; higher = more signal, called active from +8 up or from −8 down
# [15] = osmotic lysis modulators in infected erythrocytes, primary screen, PSAC antagonist project, cell-based, P. falciparum Indochina, OD700, 3 h (AID 1156); details: higher = more signal, called active from +8 up or from −8 down
# [16] = PSAC antagonists in infected red cells, primary screen, cell-based, P. falciparum Indochina, OD700, 18 h (AID 1157); details: P. falciparum Indochina infected erythrocytes, osmotic lysis OD700, 18 h; higher = more signal, called active from +8 up or from −8 down
# [17] = modulators of S6 phosphorylation in cells, primary screen, cell-based, A549, cytoblot, luminescence, serum-stimulated (AID 1158); details: A549 phospho-S6 cytoblot, 5 h, higher = more signal;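 note: serum-stimulated A549 lung adenocarcinoma cells; signal is phosphorylated S6 detected by cytoblot immunostaining with HRP secondary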
# [18] = target: NADPH oxidase 2 (Homo sapiens) (UniProt P04839); assay: NOX2-dependent H2O2 signal modulators, primary screen, NOX inhibitor project, cell-based, HEK293-NOX2, PMA-stimulated, Amplex Red fluorescence (AID 1159); details: 45 min, higher = more signal, called active from +8 up or from −8 down; note: test concentration not given here
# [19] = target: NADPH oxidase 4 (Homo sapiens) (UniProt Q9NPH5); assay: NOX4-dependent H2O2 signal modulators, primary screen, NOX inhibitor project, cell-based, HEK293-NOX4, tetracycline-induced, Amplex Red fluorescence (AID 1160); details: 45 min, higher = more signal, called active from +8 up or from −8 down
# [20] = target: NADPH oxidase 5 (Homo sapiens) (UniProt Q96PH1); assay: NOX5-dependent H2O2 signal modulators, primary screen, NOX inhibitor project, cell-based, HEK293-NOX5, Amplex Red fluorescence (AID 1161); details: HEK293-NOX5, ionomycin, 45 min, higher = more signal
# Sequence of NADPH oxidase 5 (Homo sapiens) (Q96PH1 whole entry, looked up): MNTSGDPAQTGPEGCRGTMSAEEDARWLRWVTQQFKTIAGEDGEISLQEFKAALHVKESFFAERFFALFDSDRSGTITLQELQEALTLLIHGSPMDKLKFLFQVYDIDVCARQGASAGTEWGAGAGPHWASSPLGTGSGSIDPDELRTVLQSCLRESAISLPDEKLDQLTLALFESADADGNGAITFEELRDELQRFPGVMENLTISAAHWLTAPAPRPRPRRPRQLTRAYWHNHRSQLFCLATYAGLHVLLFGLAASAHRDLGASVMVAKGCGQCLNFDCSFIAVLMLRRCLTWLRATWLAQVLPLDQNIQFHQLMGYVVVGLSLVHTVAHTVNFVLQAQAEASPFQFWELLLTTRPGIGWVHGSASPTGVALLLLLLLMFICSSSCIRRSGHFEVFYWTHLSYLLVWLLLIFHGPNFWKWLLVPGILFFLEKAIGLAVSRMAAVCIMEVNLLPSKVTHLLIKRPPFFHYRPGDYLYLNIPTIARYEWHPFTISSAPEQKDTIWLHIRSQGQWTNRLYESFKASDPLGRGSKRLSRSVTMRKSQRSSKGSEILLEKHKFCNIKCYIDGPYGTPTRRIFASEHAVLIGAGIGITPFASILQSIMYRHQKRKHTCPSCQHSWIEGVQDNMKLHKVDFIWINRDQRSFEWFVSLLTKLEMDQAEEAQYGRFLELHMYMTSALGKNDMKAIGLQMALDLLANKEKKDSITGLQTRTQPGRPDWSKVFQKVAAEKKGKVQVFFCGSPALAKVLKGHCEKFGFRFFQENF
# Sequence of NADPH oxidase 2 (Homo sapiens) (P04839 whole entry, looked up): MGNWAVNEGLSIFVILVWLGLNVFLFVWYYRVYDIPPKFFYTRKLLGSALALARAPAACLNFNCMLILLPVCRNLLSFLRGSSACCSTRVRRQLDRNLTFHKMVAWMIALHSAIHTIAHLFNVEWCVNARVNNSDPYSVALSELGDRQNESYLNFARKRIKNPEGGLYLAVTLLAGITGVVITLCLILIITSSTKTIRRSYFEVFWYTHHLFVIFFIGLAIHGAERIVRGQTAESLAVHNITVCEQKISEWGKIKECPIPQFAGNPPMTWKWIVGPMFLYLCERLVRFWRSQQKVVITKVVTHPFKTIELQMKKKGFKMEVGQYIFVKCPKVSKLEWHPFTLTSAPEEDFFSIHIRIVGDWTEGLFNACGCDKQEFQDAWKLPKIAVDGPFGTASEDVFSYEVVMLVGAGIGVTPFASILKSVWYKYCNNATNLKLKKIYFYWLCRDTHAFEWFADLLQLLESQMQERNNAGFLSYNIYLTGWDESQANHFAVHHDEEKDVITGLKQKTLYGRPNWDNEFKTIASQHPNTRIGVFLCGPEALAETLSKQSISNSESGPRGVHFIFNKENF
# Sequence of Torsin-1A (Homo sapiens) (O14656 whole entry, looked up): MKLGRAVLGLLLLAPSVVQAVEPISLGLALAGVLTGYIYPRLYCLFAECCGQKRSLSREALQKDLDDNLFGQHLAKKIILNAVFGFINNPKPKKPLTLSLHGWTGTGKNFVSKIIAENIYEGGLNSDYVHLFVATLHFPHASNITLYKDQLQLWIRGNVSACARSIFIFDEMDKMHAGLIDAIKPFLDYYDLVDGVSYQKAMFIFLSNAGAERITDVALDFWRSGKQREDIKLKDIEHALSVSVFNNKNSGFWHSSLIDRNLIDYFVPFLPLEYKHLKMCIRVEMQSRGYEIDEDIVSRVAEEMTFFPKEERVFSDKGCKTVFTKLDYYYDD
# Sequence of NADPH oxidase 4 (Homo sapiens) (Q9NPH5 whole entry, looked up): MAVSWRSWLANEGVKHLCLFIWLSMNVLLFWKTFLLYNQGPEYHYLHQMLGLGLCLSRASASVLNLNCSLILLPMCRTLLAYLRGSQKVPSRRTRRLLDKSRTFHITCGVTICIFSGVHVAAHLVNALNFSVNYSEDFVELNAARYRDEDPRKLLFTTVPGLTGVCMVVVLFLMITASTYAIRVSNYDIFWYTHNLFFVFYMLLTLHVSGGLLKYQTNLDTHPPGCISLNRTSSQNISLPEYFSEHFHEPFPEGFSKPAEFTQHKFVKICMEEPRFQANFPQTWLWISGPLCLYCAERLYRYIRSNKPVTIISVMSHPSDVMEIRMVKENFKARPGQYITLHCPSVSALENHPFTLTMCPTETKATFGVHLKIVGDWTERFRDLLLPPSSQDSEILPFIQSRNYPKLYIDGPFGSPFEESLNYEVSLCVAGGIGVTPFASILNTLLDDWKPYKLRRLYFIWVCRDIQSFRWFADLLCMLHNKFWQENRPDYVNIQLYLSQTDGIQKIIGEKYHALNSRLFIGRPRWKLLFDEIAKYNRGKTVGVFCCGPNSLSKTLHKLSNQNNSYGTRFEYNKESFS
# Sequence of Streptavidin (Streptomyces avidinii) (P22629 whole entry, looked up): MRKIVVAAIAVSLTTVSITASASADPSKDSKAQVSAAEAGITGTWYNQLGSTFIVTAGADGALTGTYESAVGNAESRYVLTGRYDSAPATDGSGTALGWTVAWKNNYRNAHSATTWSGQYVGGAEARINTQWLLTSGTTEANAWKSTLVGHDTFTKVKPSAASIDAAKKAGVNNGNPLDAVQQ
Compound,composite z-score [1],z-score [2],z-score [3],z-score [4],z-score [5],composite z-score [6],composite z-score [7],composite z-score (Torsin-1A (Homo sapiens) [8]),composite z-score (Torsin-1A (Homo sapiens) [9]),composite z-score [10],z-score [11],composite z-score [12],z-score [13],z-score [14],z-score [15],z-score [16],z-score [17],z-score [18],z-score [19],z-score [20]
C=C[C@@H](OC)[C@H](O)c1ccc(OCCO)cc1,-0.825 and -0.361,0.423 (inactive) and -2.25 (inactive),-0.765 (inactive) and -0.622 (inactive),-0.883 (inactive) and -0.184 (inactive),-0.812 (inactive) and -1.15 (inactive),-0.912 and -1.1,-0.271 and -0.128,-1.95 and -1.96,-2.39 and -0.212,0.18 and -0.247,-0.368 (inactive) and 2.73 (inactive),-0.0984 and -0.53,-0.167 (inactive) and 1.57 (inactive),0.139 (inactive) and -0.317 (inactive),-0.123 (inactive) and -0.29 (inactive),0.278 (inactive) and -0.993 (inactive),-0.424 and 2.8,-0.394 (inactive) and -0.426 (inactive),-0.164 (inactive) and -0.249 (inactive),-0.743 and -1.57
CC(=O)OC[C@H]1O[C@H](C#CC(C)(C)C)C=C[C@@H]1OC(C)=O,-0.0516,0.13 (inactive),0.992 (inactive),-0.162 (inactive),1.35 (inactive),1.58,-0.0331,0.835,-0.392,0.953,0.192 (inactive),-0.0969,-0.184 (inactive),0.0987 (inactive),-0.537 (inactive),-0.0954 (inactive),-0.675,1.5 (inactive),0.847 (inactive),0.943
CCCCCN1CC=CC23O[C@@H]4C=CCCOC(=O)C4[C@H]2C(=O)N(C(C)CO)[C@@H]3C1=O (stereo not given in full),-0.226 and -0.744,-0.153 (inactive) and 0.0164 (inactive),-1.76 (inactive) and -0.529 (inactive),-0.48 (inactive) and -0.639 (inactive),-0.215 (inactive) and -0.498 (inactive),-0.819 and -0.0005,-0.837 and -0.0933,1.07 and -1.42,0.128 and -0.904,0.644 and 0.138,1.5 (inactive) and 0.971 (inactive),-0.962 and 1.57,2.38 (inactive) and 0.551 (inactive),0.174 (inactive) and 0.44 (inactive),0.833 (inactive) and 0.233 (inactive),0.0882 (inactive) and 0.454 (inactive),0.154 and 0.166,1.27 (inactive) and 1.08 (inactive),0.164 (inactive) and 0.696 (inactive),2.09 and 2.43
O=c1n(-c2ccccc2)c(=O)n2n1CC[C@@H]1C(=NOC[C@@H](O)COCc3ccco3)[C@H]3O[C@H]3[C@@H](O)[C@@H]12,0.0145 and -0.152,-2.38 (inactive) and 1.16 (inactive),-0.58 (inactive) and 0.962 (inactive),0.875 (inactive) and -0.227 (inactive),-0.218 (inactive) and 0.761 (inactive),0.312 and 0.0894,-0.0963 and -0.0407,0.716 and 0.965,0.289 and 0.457,1.7 and 0.769,-1.09 (inactive) and -0.282 (inactive),-0.0464 and -0.0626,1.17 (inactive) and 0.288 (inactive),-0.603 (inactive) and 0.191 (inactive),1.74 (inactive) and 0.238 (inactive),-2.3 (inactive) and 0.0983 (inactive),0.473 and -0.975,1.06 (inactive) and 0.176 (inactive),0.113 (inactive) and -2.01 (inactive),1.33 and -0.41
C=CCN(CCCC)C(=O)C(c1cccs1)N(CCOCCO)C(=O)/C=C\C(=O)O (stereo not given),-0.582 and -0.146,-0.259 (inactive) and -0.0074 (inactive),-0.801 (inactive) and -0.86 (inactive),-0.891 (inactive) and 0.0564 (inactive),-0.43 (inactive) and -0.359 (inactive),-0.915 and -0.578,-0.0313 and -0.0791,-0.289 and 0.536,1.73 and -0.144,-0.127 and -0.197,1.59 (inactive) and 1.84 (inactive),-0.275 and -0.127,-0.0592 (inactive) and -0.28 (inactive),-0.832 (inactive) and -0.75 (inactive),-0.114 (inactive) and 0.0221 (inactive),-1.22 (inactive) and -1.27 (inactive),1.05 and 1.65,0.0943 (inactive) and 0.209 (inactive),-0.73 (inactive) and -0.71 (inactive),0.465 and -0.0314
